Laboratory results published in PubChem BioAssay (NCATS).
Records with an inconclusive call do not appear. Unmarked numbers belong to inactive results. Active and inactive are the calls of the source. Calls come from the whole dose curve; as a rule, active = well fitted cell-killing curve with a large enough effect; inconclusive = small, poorly fitted or top-dose-only effect, or effect the other way; inactive = no such curve, though single readings can be large or run the other way.
Potency is the fitted concentration of half-maximal effect.

Assay: Cell Viability - LYMP2-005 (AID 967)
Conditions: LYMP2-005 lymphoblastoid cell viability; series mostly up to 92.2 µM; activity change, negative = viability loss: at the top concentration
From the text: NIH Chemical Genomics Center [NCGC]
NIH Molecular Libraries Screening Centers Network [MLSCN]
National Institutes of Environmental Health Sciences [NIEHS]
National Toxicology Program [NTP]
We have developed a 1536-well cell-based assay for quantitative high throughput screening (qHTS) against a number of cell lines to determine in vitro cytotoxicity of small molecules. This particular assay uses a human lymphoblastoid cell line (LYMP2-005) purchased from Coriell Institute for Medical Research.
NCGC Assay Protocol Summary:
The CellTiter-Glo luminescent cell viability assay (Promega) is a homogeneous method to measure the number of viable cells in culture. The end point readout of this assay is based on quantitation of intracellular ATP, an indicator of metabolic activity, using the luciferase reaction. Luciferase catalyzes the oxidation of beetle Luciferin to oxyluciferin and light in the presence of ATP. The luminescent signal is proportional to amount of ATP present.
Using the CellTiter-Glo luminescent cell viability assay, the amount of cellular ATP was measured in the lymphoblastoid cell line with complete culture medium following compound treatment for 24 hours. The assay was performed in opaque white Kalypsys 1536-well plates. In the screen, tetraoctylammonium bromide was used as positive control. Library compounds were measured for their ability to cause acute toxicity in the cell line, as reflected by a decrease in intracellular ATP levels, in a concentration-dependent manner. […] AC50 values were determined from concentration-response data modeled with the standard Hill equation.
qHTS protocol for CellTiter Glo lymphoblastoid cellular assay
[Step] [Parameter] [Value] [Description]
1. Reagent; 5 uL; 2500 lymphoblastoid cells/well
2. Time; 5 hr; 37 C incubation
4. Controls; 23 nL; Tetraoctylammonium bromide 6.4pM to 92 uM
5. Time; 24 hr; 37 C incubation
6. Reagent; 5 uL; CellTiter Glo reagent
7. Time; 30 min; Room Temperature
8. Detection; Luminescence; Viewlux plate reader
Keywords: cell viability, cytotoxicity, lymphoblastoid cell line, luminescence, NTPHTS, NTPHTS_NCGC, NIEHS, DSSTox, MLSMR, MLSCN, NIH Roadmap, qHTS, NCGC
For `CN(C)/N=N/c1nc[nH]c1C(N)=O`, the “activity change, negative = viability loss” value was 0.579%. For `Nc1ccc(C(=O)O)cc1`, the “activity change, negative = viability loss” value was 10.2%. In the case of `CC(=O)Oc1ccc(C(c2ccc(OC(C)=O)cc2)c2ccccn2)cc1`, the “activity change, negative = viability loss” value is reported as -5.95%. In the case of `O=C(O)CCCCC(=O)O`, the “activity change, negative = viability loss” value is reported as 16.7%. With `C=CCc1ccc(O)c(OC)c1` the “activity change, negative = viability loss” value was 5.9%. For `COc1cccc2c1C(=O)c1c(O)c3c(c(O)c1C2=O)C[C@@](O)(C(C)=O)C[C@@H]3O[C@H]1C[C@H](N)[C@H](O)[C@H](C)O1`, the Potency was 158 nM (active). For `CC/C(=C(/CC)c1ccc(O)cc1)c1ccc(O)cc1`, the “activity change, negative = viability loss” value was -18.2%. For `CC(O)C(=O)O` (stereo unspecified), the “activity change, negative = viability loss” value was 7.26%. With `C[C@]12CC[C@@H]3c4ccc(O)cc4CC[C@H]3[C@@H]1CC[C@@H]2O` the “activity change, negative = viability loss” value was -0.327%. With `Oc1c(Cl)cc(Cl)cc1Sc1cc(Cl)cc(Cl)c1O` the “activity change, negative = viability loss” value was -17.9%. In the case of `CCCCCCc1ccc(O)cc1O`, the “activity change, negative = viability loss” value is reported as -21.3%. For `COC1=CC(=O)C[C@@H](C)[C@]12Oc1c(Cl)c(OC)cc(OC)c1C2=O`, the “activity change, negative = viability loss” value was 1.18%. For `Oc1ccc(O)cc1`, the Potency was 39800 nM (active). In the case of `O=C1OC(c2ccc(O)cc2)(c2ccc(O)cc2)c2ccccc21`, the “activity change, negative = viability loss” value is reported as 24%. With `COc1cccc2c1C(=O)c1c(O)c3c(c(O)c1C2=O)C[C@@](O)(C(=O)CO)C[C@@H]3O[C@H]1C[C@H](N)[C@H](O)[C@H](C)O1` the Potency was 398 nM (active). For `O=c1ccc2ccccc2o1`, the “activity change, negative = viability loss” value was -52.2%.
